Shown are actives, neighbours in structure and some others; about 2.3% of the full set was active somewhere.
U2OS ROS induce: inducers of reactive oxygen species in cancer cells; 46,000 compounds, 2% hits; AID 624156; U2OS ROS induction, H2DCF-DA fluorescence; ROS induction (% of piperlongumine), % at 10 µM; in the data active = ROS induction above about 79%, passing the limit was not always enough
YB-1 expression: YB-1 expression inhibition; U2OS, qRT-PCR YB-1 vs CDIP delta delta Cp, 16 h; hits give high values; zero = DMSO, each unit about twofold; delta delta Cp (YB-1 minus CDIP) (test concentration not listed); 30,000 compounds, 0.37% hits; AID 434959;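 active = delta delta Cp rounded down to an integer at or above 3, about 3 SD of DMSO wells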;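 also: higher means less YB-1 transcript or more CDIP transcript relative to DMSO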
Each line names hits and unclear results; the compound was inactive in the other large screens.

CC(NC(=O)c1cnn2c(C(F)(F)F)cc(-c3cccs3)nc12)c1ccccc1 (stereo not drawn)	U2OS ROS induce 85 (no result: YB-1 expression)
O=C1O[C@H](c2ccccc2)[C@H](c2ccccc2)N2[C@H]1[C@@H](C(=O)O)[C@]1(C(=O)Nc3ccccc31)[C@H]2c1ccccc1OCCO	none
CN(C)CCN(C(=O)C1CCCCC1)c1nc2ccc(Br)cc2s1	U2OS ROS induce 94.5 (no result: YB-1 expression)
CCOc1ccc(CC(=O)NCc2cn3ccc(C)cc3n2)cc1	none (no result: YB-1 expression)
O=C(O)CCN1C(=O)/C(=C/c2ccccn2)SC1=S	none (no result: YB-1 expression)
CCOC(=O)CN1C(=O)S/C(=C/c2ccc3c(c2)n(C)c(=O)n3C)C1=O	none (no result: YB-1 expression)
C[C@@H]1CN([C@H](C)CO)C(=O)c2cc(NC(=O)Cc3ccccc3)ccc2O[C@@H]1CN(C)S(=O)(=O)c1ccccc1	YB-1 expression 18
Cc1cc(Oc2ccccc2)nc(Oc2ccc(OCCOc3ccc(Br)cc3)nn2)n1	none (no result: YB-1 expression)
O=C(NN1C(=O)/C(=C\c2cccnc2)SC1=S)c1ccccc1	U2OS ROS induce 79
COc1ccc(C#Cc2cnc3c(c2)C(=O)N([C@H](C)CO)C[C@H](C)[C@H](CN(C)C(=O)NC2CCCCC2)O3)cc1OC	U2OS ROS induce 135
CCCNC(=O)C(C)n1c2ccccc2c2cnn(C)c(=O)c21 (stereo not drawn)	none (no result: YB-1 expression)
Cc1cccc(-c2nc3sc4c(c3c(=O)[nH]2)CCCC4)c1	none (no result: YB-1 expression)
OCCN(CCO)c1nc(-c2ccccc2)nc2sc(-c3ccccc3)cc12	U2OS ROS induce 116 (no result: YB-1 expression)
O=C(Cc1ccc(NC2=NC3CS(=O)(=O)CC3S2)cc1)Nc1ccccc1 (stereo not drawn)	none (no result: YB-1 expression)
O=C(O)C1=C[C@@H](c2ccccc2)C[C@@H](OCc2ccc(CO)cc2)O1	none
Cc1ccc(-c2cc(=O)c3ccc4ccccc4c3o2)cc1	U2OS ROS induce 94.9 (no result: YB-1 expression)
CCn1cc(CCCC(=O)NCCc2ccc(Cl)cc2)c2ccccc21	none (no result: YB-1 expression)
CCC(C)NC(=O)Cn1ncn2c(cc3sc(C)cc32)c1=O (stereo not drawn)	none (no result: YB-1 expression)
COc1ccc([Si](C)(C)[C@@H]2[C@@H](CCO)O[C@]3(C(=O)N(Cc4ccc(NC(=O)[C@H](C)O)cc4)c4ccccc43)[C@H]2C)cc1	U2OS ROS induce 90.8
O=C(Nc1ccc2c(c1)S(=O)(=O)c1cc(NC(=O)C3CCCCC3)ccc1-2)C1CCCCC1	none (no result: YB-1 expression)
C[C@@H]1CCCCO[C@@H](CN(C)C(=O)C2CCCCC2)[C@@H](C)CN([C@H](C)CO)C(=O)c2cc(NS(=O)(=O)c3ccc(Cl)cc3)ccc2O1	U2OS ROS induce 101
CCC1(C)NC(=S)N(c2ccccc2)N1 (stereo not drawn)	none (no result: YB-1 expression)
Cc1ccc(S(=O)(=O)N2CCN(C(=O)c3ccccc3)C2c2ccccc2)cc1 (stereo not drawn)	none (no result: YB-1 expression)
CSc1ncc(Cl)c(C(=O)Nc2nnc(SCc3ccc(F)cc3)s2)n1	none (no result: YB-1 expression)
C[C@@H]1CN([C@H](C)CO)C(=O)c2cc(NC(=O)c3ccncc3)ccc2O[C@@H]1CN(C)Cc1ccc(-c2ccccc2)cc1	U2OS ROS induce 113
N=C1S/C(=C/c2ccccc2)C(=O)N1c1nonc1N	none
Cc1cc(C)c2c(=O)[nH]c(SCC(=O)c3cccs3)nc2n1	none (no result: YB-1 expression)
CC1Cc2ccccc2N1S(=O)(=O)c1cc(Br)cnc1N (stereo not drawn)	none (no result: YB-1 expression)
C=CCNC(=O)[C@@H]1[C@H]2C(=O)O[C@H](c3ccccc3)[C@H](c3ccccc3)N2[C@H](c2ccccc2OCCO)[C@@]12C(=O)N(C(=O)OCCOC)c1ccc(C#CCC(C(=O)OC)C(=O)OC)cc12	U2OS ROS induce 110
Cc1cccn2cc(CCNS(=O)(=O)c3ccc(Oc4ccccc4)cc3)nc12	none (no result: YB-1 expression)
COc1cccc2c1C(=O)c1c(O)c3c(c(O)c1C2=O)C[C@@](O)(C(C)=O)C[C@@H]3O[C@H]1C[C@H](N)[C@H](O)[C@H](C)O1	U2OS ROS induce 141
Cc1c(C(=O)O)oc2ccc(S(=O)(=O)NCCc3ccccc3)cc12	none (no result: YB-1 expression)
CC(C)=CCOc1cc(C)cc2oc(=O)cc(-c3ccccc3)c12	U2OS ROS induce 84.1 (no result: YB-1 expression)
COCCOC(=O)N1C(=O)[C@@]2(c3cc(C#CC4=CCCCC4)ccc31)[C@H](C(=O)NC[C@H](O)c1ccccc1)[C@H]1C(=O)O[C@H](c3ccccc3)[C@H](c3ccccc3)N1[C@@H]2c1ccccc1OCCO	none
C[C@@H]1CN([C@H](C)CO)C(=O)c2cccc(NC(=O)c3ccncc3)c2O[C@H]1CN(C)C	none
CSc1nnc2c(n1)OC(C)Nc1ccccc1-2 (stereo not drawn)	none
Cc1ccc(/C=N/N(C)S(=O)(=O)c2ccc(C)cc2)cc1	U2OS ROS induce 95
CCc1cccc(C)c1NC(C)=O	none (no result: YB-1 expression)
Cc1ccc(S(=O)(=O)Nc2ccc3c(c2)CC(=O)N([C@@H](C)CO)C[C@@H](C)[C@@H](CN(C)S(=O)(=O)c2cccs2)O3)cc1	none
C=CCNC(=O)[C@@H]1[C@H]2C(=O)O[C@H](c3ccccc3)[C@H](c3ccccc3)N2[C@H](c2ccc(OCCO)cc2)[C@@]12C(=O)Nc1ccc(C#CC3=CCCCC3)cc12	none
O=C(CC(CC(=O)c1ccccc1)c1cccc2ccccc12)c1ccccc1	none (no result: YB-1 expression)
COCCOC(=O)N1C(=O)[C@@]2(c3cc(C#CC4(O)CCCCCC4)ccc31)[C@H](C(=O)NC[C@H](O)c1ccccc1)[C@H]1C(=O)O[C@H](c3ccccc3)[C@H](c3ccccc3)N1[C@@H]2c1ccccc1OCCO	U2OS ROS induce 141
Cc1noc(C)c1CSc1n[nH]c(=O)n1Cc1ccco1	none (no result: YB-1 expression)
CC1CC(=O)c2c(ccc3c2C(=O)c2c(O[C@@H]4O[C@@H](C)[C@H](O)[C@@H](O)[C@H]4O)cccc2C3=O)C1 (stereo partly drawn)	none
C[C@@H]1CCCCO[C@H](CN(C)Cc2ccccc2)[C@@H](C)CN([C@H](C)CO)C(=O)c2cc(NC(=O)Nc3ccc(C(F)(F)F)cc3)ccc2O1	none
C[C@H]1CN([C@@H](C)CO)C(=O)c2cc(NC(=O)CCC(F)(F)F)ccc2O[C@@H]1CN(C)Cc1ccc(-c2ccccc2)cc1	U2OS ROS induce 82
O=C1O[C@H](c2ccccc2)[C@H](c2ccccc2)N2[C@H]1[C@@H](C(=O)N1CCN(c3ncccn3)CC1)[C@]1(C(=O)Nc3ccc(C#CC4(O)CCCCCC4)cc31)[C@H]2c1ccccc1OCCO	U2OS ROS induce 147
CC1CN(c2nc3ccccc3nc2SCC(=O)Nc2ccccc2)CC(C)O1 (stereo not drawn)	none
COC(=O)C1=C(O)/C(=C/c2ccc(O)cc2)SC1=Nc1ccccc1	U2OS ROS induce 164 (no result: YB-1 expression)
O=C1N=c2ccccc2=C1c1sc(N2CCOCC2)nc1O	none (no result: YB-1 expression)
COc1cc(-c2cc(=O)c3c(O)c(OC)c(OC)c(OC)c3o2)cc(OC)c1OC	U2OS ROS induce 99
C[C@H](CO)N1C[C@H](C)[C@H](CN(C)S(=O)(=O)c2cn(C)cn2)Oc2ccc(NC(=O)Nc3ccc(F)cc3)cc2CC1=O	none
CCOC(=O)N1CCN(C(=O)CSc2ccc(-c3cccs3)nn2)CC1	none (no result: YB-1 expression)
COC1=CC(=O)OC1C(O)C(O)C(OC(C)=O)c1ccccc1 (stereo not drawn)	none
C[C@@H]1CN([C@@H](C)CO)C(=O)c2cc(NC(=O)Cc3ccccc3)ccc2O[C@@H]1CN(C)Cc1ccc(-c2ccccc2)cc1	none
COc1ccc(OCC(=O)Nc2ccc(-c3nc4cc(C)ccc4o3)cc2)cc1	none (no result: YB-1 expression)
